Source: PubChem (Milwaukee Institute for Drug Discovery)
Rows were chosen to be rich in hits. Some 6.8% of all compounds tested hit in one or more screens of this group.
Cy5 interf NS3h: enhances or quenches Cy5 fluorescence in NS3h assay | 16,000 compounds, 6% hits | fluorescence interference ratio at 100 µM | Cy5-dT15 DNA with NS3h, fluorescence interference; actives lie on both sides; signal over control mean, under 1 quenches | AID 720488;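 active = compound fluorescence over control fluorescence at most 0.8, a quencher, or at least a set upper limit, an enhancer; inactive = ratio between 0.8 and the set upper limit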
HCV NS3h FP: hepatitis C NS3 helicase inhibition, primary screen | NS3h Cy5-dT15 DNA binding, fluorescence polarization | inhibition, % at 100 µM | 16,000 compounds, 1.6% hits | AID 687043;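 active = inhibition above the average over every tested compound plus 3 SD, cut at about 40% in these data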
* hit, by the source's call.

SMILES	Cy5 interf NS3h	HCV NS3h FP
Cc1ccc(C)c(Nc2nc3c(s2)CCCC3)c1	0.78*	16
CCOc1ccc(-c2cc(C)n3nc(C(=O)Nc4cc(OC)c(Cl)cc4OC)cc3n2)cc1	1.1	-9
COc1ccc(Cl)cc1NC(=O)c1nn2c(c1Cl)NC(c1cccs1)CC2C(F)(F)F (stereo not drawn)	1.1	5
COc1ccc(CC(=O)O/N=C(/N)Cc2ccc(Cl)cc2Cl)cc1OC	1	10
CCC(=O)NC(c1ccc(OC)cc1)c1ccc2cccnc2c1O (stereo not drawn)	1	8
COc1cc(/C=C2\SC(=S)N(C)C2=O)ccc1OC(=O)c1cccc(C)c1	1	14
Cc1ccc(OCCNc2cc(N3CCN(C)CC3)ccc2[N+](=O)[O-])cc1C	0.61*	21
CCC(C(=O)n1nnc2ccccc21)c1ccccc1 (stereo not drawn)	0.93	3
CCOC(=O)C(=O)c1cc(-c2ccccc2)c(-c2ccccc2)s1	0.97	15
CCCOc1ccc(C(=O)Nc2ccccc2C(=O)OC)cc1	0.7*	13
N#Cc1cc([N+](=O)[O-])ccc1N=Cc1ccc(C#Cc2ccccc2)cc1	0.79*	10
COc1cc(OC)cc(C(=O)Nc2cccc(-c3nc4ccccc4s3)c2)c1	0.96	15
O=C(CSc1nc2ccccc2s1)Nc1nc2ccccc2s1	0.97	8
COc1ccc(/C=C2\C(=O)N(c3nc(-c4ccc(C)cc4)cs3)N=C2C)cc1	0.7*	21
COc1ccc(OCCNC(=O)c2ccc(C)cc2)cc1	1	5
N/C(Cc1ccc(Cl)cc1)=N/OC(=O)c1ccc([N+](=O)[O-])cc1	0.79*	-8
O=C(NCc1ccc2c(c1)OCO2)C(c1ccccc1)c1ccccc1	1.1	16
O=S(=O)(c1cc(Cl)cc(Cl)c1O)c1cc(Cl)cc(Cl)c1O	0.5*	25
O=C(c1cccc([N+](=O)[O-])c1)N1N=C(c2ccccc2)CC1(O)C(F)(F)F (stereo not drawn)	0.88	10
O=C(O)CCCCCN1C(=O)C(=O)C(=C(O)c2ccc(F)cc2)C1c1ccc(Cl)cc1 (stereo not drawn)	1	-1
COc1ccc(NC(=O)c2ccc(Cl)cc2)c2ncccc12	1	18
CCCc1cc(=O)n2[nH]c(-c3ccc(C)cc3)cc2n1	1.2*	30
O=C(Nc1ccc(NC(=O)c2ccccc2Br)cc1)c1ccccc1Br	0.96	9
O=C(N/N=C\c1ccc[nH]1)c1ccccc1[N+](=O)[O-]	0.67*	15
CC(C)NC(=O)c1cnn2c1NC(c1ccc(Br)cc1)CC2C(F)(F)F (stereo not drawn)	1.1	10
SMILES	Cy5 interf NS3h	HCV NS3h FP
CCOC(=O)C1=C(C)N=c2s/c(=C\c3ccc(N(C)C)o3)c(=O)n2C1c1ccc(OCC)cc1 (stereo not drawn)	0.8*	1
CS(=O)(=O)N(CC(=O)O)c1ccc(Cl)cc1	1.1	4
CCc1ccccc1NC(=O)C(CC)c1ccccc1 (stereo not drawn)	1	12
COc1ccc(-c2cc(C(F)(F)F)n3nc(C(=O)N4CCc5ccccc5C4)cc3n2)cc1	0.97	9
COc1ccc(-c2cc(C(F)(F)F)n3nc(C(=O)NCCCn4ccnc4)c(Cl)c3n2)cc1	0.68*	2
COC(=O)c1c(C)oc2ccc(OCC(=O)c3ccc(Br)cc3)cc12	1	-1
COc1cccc(CN2CCN(S(C)(=O)=O)CC2)c1	0.77*	4
Cc1nnc(C)n1/N=C\c1ccc(O)c(O)c1	1	-4
CC1=C(C(=O)OCCOC(C)C)C(c2cccc(O)c2)C2=C(CCCC2=O)N1 (stereo not drawn)	1	10
Cc1ccc(-c2[nH]n3c(=O)cc(-c4ccc([N+](=O)[O-])cc4)nc3c2C)cc1	0.79*	-6
O=c1/c(=C/c2ccc(O)c(Cl)c2)sc2nc3ccccc3n12	1.1	15
Cc1cc(OCC(=O)NCc2ccccc2)cc(C)c1Cl	0.99	-1
CCOc1ccccc1NC(=O)c1ccc(OC)cc1	1.3*	8
N#C/C(=C\c1cccs1)C(=O)Nc1ccc(F)cc1	1	6
Cc1ccc(S(=O)(=O)N2CCN(Cc3ccccc3[N+](=O)[O-])CC2)cc1	0.97	4
O=C1/C(=C\c2ccc3c(c2)OCO3)SC(=S)N1c1cccc(C(F)(F)F)c1	1.1	0
Cc1c(NC(=O)CC2CCC2)c(=O)n(-c2ccccc2)n1C	1.1	2
CCOc1ccc(S(=O)(=O)N(CC(=O)NC)c2ccc(C)cc2)cc1	1.2*	0
O=[N+]([O-])c1ccc(N2CCNCC2)cc1Sc1cccc2cccnc12	0.75*	2
CC(=O)c1ccc(NC(=S)NC(=O)/C=C/c2ccccc2)cc1	1.1	5
S=C(c1cccc(OCc2ccccc2)c1)N1CCOCC1	0.64*	28
O=C(NCc1ccccc1)c1nn2c(C(F)(F)F)cc(-c3cccs3)nc2c1Cl	1	18
O=C(NCc1ccncc1)c1ccc(Cl)cc1	0.98	-7
O=C(N/N=C\c1cccc(Br)c1)C(Oc1ccccc1)Oc1ccccc1	0.78*	9
COC(C)(C)CNS(=O)(=O)c1ccc(C)cc1	0.74*	9
SMILES	Cy5 interf NS3h	HCV NS3h FP
Cc1ccc(C2CC(C(F)(F)F)n3ncc(C(=O)Nc4ccc(OC(F)(F)F)cc4)c3N2)cc1 (stereo not drawn)	0.92	5
COc1cccc(CN2CCN(Cc3ccc(Br)cc3)CC2)c1OC	0.92	-10
CCN(C(=O)c1cc(OC)c(OC)cc1[N+](=O)[O-])c1ccccc1	0.94	2
Clc1ccc(-c2ccc(/C=N/n3cnnc3)o2)c(Cl)c1	0.71*	-9
NC(=O)c1ccc(NC(=O)CCC(=O)O)cc1	1.1	1
COc1ccc(N(CC(=O)Nc2cccc(OC)c2)S(=O)(=O)c2ccc(C)cc2)cc1	0.96	11
O=C(Oc1cccc2ccccc12)c1ccco1	0.57*	3
COc1ccc(S(=O)(=O)N(CC(=O)Nc2ccc(C(C)=O)cc2)c2ccc(C)cc2)cc1OC	0.91	10
O=C(Nc1ccc(S(=O)(=O)NC(=O)C2CCCCC2)cc1)c1cccc(Br)c1	0.59*	-2
COc1ccc(/C=C(\NC(=O)c2ccc(Cl)cc2)C(=O)NCc2ccco2)cc1OC	0.97	21
CCOc1ccc(C2=C/C(=C/c3cccs3)C(=O)O2)cc1	0.99	44*
COc1ccc(N(CC(=O)Nc2ccc(C)cc2C)S(=O)(=O)c2ccc(C)cc2)cc1	0.98	13
COC(=O)C(=Cc1cc(Br)c(OCc2ccc([N+](=O)[O-])cc2)c(OC)c1)C(=O)OC	0.75*	6
C/C(=N/NS(=O)(=O)c1ccccc1)c1ccc(I)cc1	1.1	11
Cc1ccc(NC(=O)c2ccc(I)cc2)cc1Cl	1.1	4
O=C1C=C(Nc2ccccc2)C(=O)N1c1ccccc1Cl	1	11
CCOc1cc(C(=O)Nc2ccc(N3CCN(C(C)=O)CC3)cc2)cc(OCC)c1OCC	0.93	2
COc1ccc(-c2nnc(-c3cccc(C)c3)o2)cc1	0.94	7
